Data: PubChem BioAssay AID696 (Sanford-Burnham Center for Chemical Genomics, 2007)
About 1,200 (1.2%) of roughly 96,000 compounds were called active. No stated cut-off is given here; in the data, active means activation fold above about 2; inactive means the rest. What follows is part of a selection rich in actives, with near analogues and random picks from the rest.

Target: Alkaline phosphatase, placental type (Homo sapiens) (UniProt P05187)
Assay: activation of human placental alkaline phosphatase – biochemical, luminescence, HTS (AID 696)
Details: purified PLAP enzyme, luminescent substrate read-out; at 20 µM; hits give high values

Alkaline phosphatase, placental type (Homo sapiens), sequence (P05187 whole entry, looked up): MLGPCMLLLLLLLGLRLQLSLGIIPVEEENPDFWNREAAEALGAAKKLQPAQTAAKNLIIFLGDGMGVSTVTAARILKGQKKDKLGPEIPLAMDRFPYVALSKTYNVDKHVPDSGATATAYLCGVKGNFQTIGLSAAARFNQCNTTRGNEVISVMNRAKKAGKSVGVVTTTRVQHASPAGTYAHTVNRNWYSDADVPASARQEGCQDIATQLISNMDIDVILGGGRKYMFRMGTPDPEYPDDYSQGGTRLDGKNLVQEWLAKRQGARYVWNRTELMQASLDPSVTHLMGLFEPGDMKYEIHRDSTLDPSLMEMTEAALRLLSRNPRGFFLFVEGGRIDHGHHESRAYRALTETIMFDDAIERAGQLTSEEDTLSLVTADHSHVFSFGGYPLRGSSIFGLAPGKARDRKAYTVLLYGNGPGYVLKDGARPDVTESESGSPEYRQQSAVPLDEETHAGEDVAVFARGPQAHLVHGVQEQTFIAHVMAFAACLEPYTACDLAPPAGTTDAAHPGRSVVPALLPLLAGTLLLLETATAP

Activation fold, inactive:
CCOc1cccc(C(=O)Nc2cnn(Cc3ccccc3)c2)c1 0.7
COC(=O)C(C)n1cnc2c(nnn2-c2cccc(Cl)c2)c1=O (configuration not stated) 0.9
COc1ccccc1NC(=O)c1ccc2nc(N3C(=O)CCC3=O)sc2c1 1.1
CCOc1cccc(-n2nnnc2-c2ccc(OC)cc2)c1 1.4
COc1ccc2nc(N3CCCC(O)C3)c(C#N)cc2c1 (configuration not stated) 1.8
Cc1ccc(S(=O)(=O)NCCSC(C)(C)C)cc1 0.9
COc1ccc(Cl)cc1C(=O)NCc1cn(C)nc1C 1.1
CC(=O)c1sc(NC(=O)c2cccc3ccccc23)nc1C 1
CC(C)CNC(=S)NNC(=O)c1ccccc1OC(F)F 1.6
CN1CCN(S(=O)(=O)c2ccc3[nH]cc(C(=O)O)c(=O)c3c2)CC1 1.1
Cc1cccc(N2C(=O)c3cccnc3C2=O)c1 1
O=C1C(Cl)=C(N2CCOCC2)C(=O)N1c1ccccc1 1
Cc1cccc(NC(=O)CSC(N)=O)c1C 1.7
CN(Cc1nc2ccccc2c(=O)[nH]1)Cc1cc(=O)oc2ccc3ccccc3c12 1.6
CCCc1ccc(OCC(=O)NNC(=S)NC(=O)c2ccco2)cc1 1.2
CCOc1ccc(C(=O)NC(C(=O)NCc2ccccn2)C(C)C)cc1 (configuration not stated) 0.9
O=C(CN1CCN(c2ccccn2)CC1)NC1CCCCC1 1.1
Cc1cc([N+](=O)[O-])ccc1NCc1cccc([N+](=O)[O-])c1 1
O=C1C2C3C=CC(C4CC34)C2C(=O)N1/N=C/c1ccc(-c2ccccc2[N+](=O)[O-])o1 (configuration not stated) 0.9
COc1ccccc1NC(=O)CN1CCN(S(=O)(=O)c2ccc(Br)cc2)CC1 1
COCCCn1c(SCc2cccc(OC)c2)nc2cc(OC)c(OC)cc2c1=N 1.5
COc1ccc(Cl)cc1NC(=O)c1oc(C)nc1C 1.4
CONC(=O)c1cc(OCC(F)(F)F)ccc1OCC(F)(F)F 1

Activation fold, active:
CCOc1ccc(C(CCc2ccccc2)NC(=O)c2ccc(OC)c(OC)c2)cc1OCC (configuration not stated) 2.2
COc1ccccc1NC1=NC(c2ccc(Cl)cc2)N=C(N)N1 (configuration not stated) 2.2
NC(CSC12CC3CC(CC(C3)C1)C2)C(=O)O (configuration not stated) 2
CC(C)(C)c1ccc(C(=O)NNC(=O)Cc2ccccc2)cc1 2.1
